Screen size: about 360,000 compounds; about 2,900 (0.81%) were called active. The list comes from a sample in which actives are over-represented; it also holds similar structures and randomly drawn compounds. Unmarked numbers belong to inactive results.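 The calls were made as follows: active = inhibition above the mean inhibition across every tested compound plus 3 SD (cut at about 22% in these data); inactive = the rest.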

Chain of Perilipin-5 (Homo sapiens) + 1-acylglycerol-3-phosphate O-acyltransferase ABHD5 (Homo sapiens) (Q00G26 whole entry, looked up): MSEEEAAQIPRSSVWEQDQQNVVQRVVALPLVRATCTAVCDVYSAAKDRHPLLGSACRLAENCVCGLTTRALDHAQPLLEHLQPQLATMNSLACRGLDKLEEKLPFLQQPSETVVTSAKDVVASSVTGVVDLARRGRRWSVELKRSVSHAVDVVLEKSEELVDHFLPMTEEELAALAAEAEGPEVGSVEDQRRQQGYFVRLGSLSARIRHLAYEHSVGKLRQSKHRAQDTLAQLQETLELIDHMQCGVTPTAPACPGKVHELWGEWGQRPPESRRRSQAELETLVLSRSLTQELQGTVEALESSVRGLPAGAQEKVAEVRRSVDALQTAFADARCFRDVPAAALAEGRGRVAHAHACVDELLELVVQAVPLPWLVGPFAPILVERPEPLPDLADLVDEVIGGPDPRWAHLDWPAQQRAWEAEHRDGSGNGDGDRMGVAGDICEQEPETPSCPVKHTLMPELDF
Chain of Perilipin-5 (Homo sapiens) + 1-acylglycerol-3-phosphate O-acyltransferase ABHD5 (Homo sapiens) (Q8WTS1 whole entry, looked up): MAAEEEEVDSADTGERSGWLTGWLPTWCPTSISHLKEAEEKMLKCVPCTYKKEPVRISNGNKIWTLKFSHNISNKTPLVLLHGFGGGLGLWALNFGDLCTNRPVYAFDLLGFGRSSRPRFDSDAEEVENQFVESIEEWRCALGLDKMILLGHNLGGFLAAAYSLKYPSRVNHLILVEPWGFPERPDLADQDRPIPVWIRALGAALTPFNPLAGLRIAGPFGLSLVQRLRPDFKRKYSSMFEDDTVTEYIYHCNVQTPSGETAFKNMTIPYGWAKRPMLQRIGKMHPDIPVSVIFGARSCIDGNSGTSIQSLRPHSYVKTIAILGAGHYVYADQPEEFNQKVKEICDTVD

This assay has as its target Perilipin-5 (Homo sapiens) + 1-acylglycerol-3-phosphate O-acyltransferase ABHD5 (Homo sapiens) (UniProt Q00G26+Q8WTS1). The assay can be described thus: blockers of ABHD5 binding to perilipin-5 – cell lysate, split luciferase complementation, luminescence, primary screen (AID 602281).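 Also: 0% = DMSO only wells and the 100% control is not disclosed.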 As to conditions: Split G. princeps luciferase complementation, 4 h, at 4 µM, hits give high values.
As for `O=C(Cn1nc(C(=O)O)c2ccccc2c1=O)Nc1ccc(F)cc1`, the inhibition was 4.56%.
In the case of `COc1ccccc1C(=O)Nc1nc2nc(-c3ccccc3)cc(=O)n2[nH]1` it was -1.37%; in that of `Cc1ccnc(SCCn2c(N(C)Cc3ccccc3)nc3c2c(=O)n(C)c(=O)n3C)n1`, -0.81%; in that of `CC1Cc2[nH][nH]c(=O)c2C(C2CCCC2)O1` (stereo not given), 8.22%.
For `C#CCOCCOCCOCCNc1nc(N2CCOCC2)nc(N2CCN(C(=O)[C@H](Cc3ccc(O)cc3)n3cc(CCO)nn3)CC2)n1` the value was -5.39%; for `CCC1(c2ccccc2)NC(=O)N(CC(=O)Nc2ccccc2C(=O)NC2CCCC2)C1=O` (stereo not given), -4.04%.
For `O=C(Cn1nnc(N2CCCCC2)n1)c1ccc(Cl)c(Cl)c1` the value was -2.6%; for `Cc1ccccc1C(CC(=O)c1cccs1)C(C#N)C#N` (stereo not given), 22.1% (active); for `COc1cc(/C=C(\C#N)C(=O)Nc2ccc3ccccc3c2)c([N+](=O)[O-])cc1OC`, -3.38%.
Take `Cc1ccc(NC(=O)Cn2sc3ccccc3c2=O)cc1`: the inhibition was 71.6% (active).
For `Cc1cc(O)ccc1-c1cc(C(=O)NCc2cc(C(F)(F)F)cc(C(F)(F)F)c2)[nH]n1` the value was -13.6%; for `CCOc1ccc2nc(Cl)c(C3CC(c4ccccc4)=NN3C(=O)c3cccs3)cc2c1` (stereo not given), -5.74%.
In the case of `OC(CNCC1CCCO1)Cn1c2ccc(Br)cc2c2cc(Br)ccc21` (stereo not given) it was 27.7% (active); in that of `c1ccc(CCc2ccccn2)cc1`, -3.97%.
In the case of `CCN1CCN(CCNC(=O)c2ccc3c(c2)NC(=O)/C(=C\c2cccc(Cl)c2)S3)CC1` it was 12.3%; in that of `COc1ccc(NC(=O)C2=C(C)NC(=O)NC2c2ccccc2[N+](=O)[O-])cc1` (stereo not given), -1.09%; in that of `O=C(COC(=O)CN1C(=O)C2CCCCC2C1=O)Nc1ccc(F)c(F)c1F` (stereo not given), -2.34%.
For the compound `O=C1c2cccnc2C(Nc2ccc(S(=O)(=O)N3CCCCCC3)cc2)N1Cc1ccccc1` (stereo not given), the inhibition is -3.06%.
In the case of `COc1cc(OC)cc(C(=O)NNC(=O)CNC(=O)c2ccc(Br)o2)c1` it was 1.69%; in that of `O=C(/C=C/c1ccc(Cl)c([N+](=O)[O-])c1)c1ccc(O)cc1`, 67.9% (active); in that of `CCc1nc(C)cn1S(=O)(=O)c1cc([N+](=O)[O-])ccc1Cl`, 4.39%.
In the case of `COc1ccc(C(=O)c2c3ccc([N+](=O)[O-])cc3[n+]([O-])n2CCCN)cc1` it was -9.06%; in that of `CC(C)CN1CCC1(C)C(=O)Nc1ccc(OC(F)F)cc1` (stereo not given), -1.42%; in that of `CN(C)CCOC(=O)C(c1ccccc1)C1(O)CCCC1` (stereo not given), -6.36%.
In the case of `CCCCCCN1CCN(C2CN(Cc3cn(CCCCCC)nn3)S(=O)(=O)C2)CC1` (stereo not given), the inhibition is -2.61%.
As to `COc1cc(C(=O)NNC(=O)c2ccc(S(=O)(=O)N3CCCCC3)cc2)cc(OC)c1OC`, the inhibition is 0.06%.
In the case of `O=C(CS(=O)(=O)Cc1ccccc1)Nc1cccnc1` it was -3.38%; in that of `Cc1ccn2c(=O)nc(SCC(=O)NCc3ccc4c(c3)OCO4)nc2c1`, -8.67%; in that of `O=C(NNc1c2ccccc2nc2ccccc12)c1cc2ccccc2cc1O`, 26.3% (active).
For `COc1ccccc1NC(=O)COC(=O)Cc1ccc(S(=O)(=O)N2CCCCC2)s1` the value was 0.2%; for `CCNC(=O)CC1C(=O)N(c2ccc(OC)cc2)C(=O)N1CCOC` (stereo not given), 2.8%.
In the case of `CCc1ccc(C(=O)CSc2nnc(C)c(=O)[nH]2)cc1` it was -3.63%.
For the compound `O=C(c1cccc(F)c1)N1CCC(O)(c2cccnc2)CC1`, the inhibition was 0.25%.
In the case of `COC(C[C@@H]1O[C@@H]1C(=O)[C@H](C)OCc1ccccc1)OC` it was -0.78%; in that of `Cc1cc2nc(-c3ccc(Cl)cc3)c(Cc3cccc(F)c3)n2c(C)c1Br`, -5.68%; in that of `CCCCN(CCCC)CCNC(=O)CN1C(=O)COc2ccc(S(=O)(=O)N3CCOCC3)cc21`, -1.64%.
For `COC(=O)C1(C)NC(c2ccc(C)cc2)C2C(=O)N(c3ccc(F)cc3)C(=O)C21` (stereo not given) the value was 4.79%; for `CCOCCOC(=O)C1=C(C)N(C)C(=O)NC1c1ccccc1F` (stereo not given), 2.63%.
For `Cc1ccc(SC(CC(=O)c2ccc(C(C)(C)C)cc2)C(=O)O)cc1` (stereo not given) the value was 84.9% (active); for `CCC(CC)C(C(=O)NC1CCCC1)N1CCN(c2cc(C)nc3ccccc23)CC1` (stereo not given), 1.05%; for `CCC1CCCCN1C(=S)Nc1ccc(S(=O)(=O)Nc2ncccn2)cc1` (stereo not given), -5.25%.
As to `COc1ccccc1C1/C(=C(/O)c2ccc(C)cc2)C(=O)C(=O)N1Cc1ccco1` (stereo not given), the inhibition was 28.4% (active).
In the case of `CCOc1ccccc1NC(=O)CCc1nnc2ccc(NCc3ccco3)nn12` it was 16.7%; in that of `COC(=O)C[C@H]1C[C@@H]2c3cc(NC(=O)Nc4ccccc4)ccc3O[C@@H]2[C@@H](CO)O1`, 3.8%.
For `CCN(C(=O)CSc1nnnn1-c1ccccc1OC)C1CCS(=O)(=O)C1` (stereo not given) the value was 0.5%; for `CCOC(=O)C(=Cc1ccccc1OC)C(=O)OCC`, 35.8% (active).
For `COc1ccccc1CN(C)c1nnnn1-c1ccccc1` the value was -3.16%; for `CC[C@H](C)C(=O)N[C@H]1CCCN1C(=O)/C=C/c1ccccc1`, 1.82%; for `COc1ccc(C2OC(=O)CC2C(=O)NC(C)C)cc1` (stereo not given), -1.02%.
Consider `CCC(O)C1CCN(Cc2cn(-c3ccc(OC)cc3)nc2-c2cccc(F)c2)CC1` (stereo not given), for which the inhibition is 8.4%.
In the case of `CCOC(=O)C(=Cc1ccccc1)C(=O)c1ccccc1` it was 86.5% (active).
In the case of `Cc1ccc(NC(=S)N2CCN(c3ncccn3)CC2)cc1C` it was 5.22%; in that of `O=C(NCc1ccccn1)c1c(O)c2c([nH]c1=O)CCCC2`, 3.03%; in that of `C(=C\c1ccccc1)/CSc1nnc(-c2cccnc2)n1Cc1ccco1`, 7.27%.
Take `CN(C)CCCNC(=O)/C=C/c1ccc(OCc2c(F)cccc2Cl)cc1`: the inhibition was 28.6% (active).
For `Cc1cc(C)c(NC(=O)CN2C(=O)NC(Cc3ccccc3)C2=O)c(C)c1` (stereo not given) the value was 3.3%; for `Cc1ccc(-c2c(N)nc3ncccn23)cc1`, -3.59%.
In the case of `COC(=O)/C=C\C(=O)Nc1cccc([N+](=O)[O-])c1` it was 41% (active); in that of `CS(=O)(=O)N1CCCCC1c1cc(C(=O)NCc2ccccc2)no1` (stereo not given), -1.92%; in that of `O=c1oc2c(CN3CCCCC3)c(O)ccc2c2c1CCCCC2`, -1.69%.
Consider `Cc1cc(C)cc(C(=O)NC(CC(N)=O)c2ccc(N3CCC(N4CCCCC4)CC3)c([N+](=O)[O-])c2)c1` (stereo not given), for which the inhibition is -0.26%.
For `COc1ccc(NC(=O)ON=C2c3ccccc3-c3ccccc32)cc1` the value was -4.58%.
Consider `CC(=O)c1ccc(N2CCN(S(=O)(=O)c3c(C)[nH]c(=O)[nH]c3=O)CC2)cc1`, for which the inhibition is 1.36%.
For `CCOC(=O)CSc1nc(C)c(Oc2ccc(Cl)cc2Cl)c(=O)[nH]1` the value was -1.81%; for `COc1cccc(OC)c1CN(C)C(=O)c1cnccc1C(F)(F)F`, 4.28%; for `Cn1c(CCC(=O)OCC(=O)NCc2ccccc2Cl)nc(=O)c2ccccc21`, 2.53%.
For `CCN(C(=O)COC(=O)c1cc(NS(=O)(=O)c2ccc(Cl)c([N+](=O)[O-])c2)ccc1O)C1CCCCC1` the value was -3.6%.
Regarding `CC(NC(=O)Nc1cccc([N+](=O)[O-])c1)c1ccc2c(c1)OCO2` (stereo not given), the inhibition is 8.55%.
As to `C=C(C)C(=O)O[C@H]1C/C(C)=C\C(=O)/C=C(\C)[C@H](O)[C@@H]2OC(=O)C(=C)[C@@H]21`, the inhibition was 27% (active).
`COc1ccc(/C(O)=C2/C(=O)C(=O)N(CC3CCCO3)C2c2ccc(OC)c(OC)c2)cc1` (stereo not given): the inhibition is 1.46%.
Turning to `O=Cc1ccc(OCc2cn3ccccc3n2)cc1`, the inhibition is -8.56%.
In the case of `Cc1ccsc1C(=O)NC1CCCCC1C` (stereo not given) it was 4.79%.
In the case of `CC1(Oc2ccccc2-c2ccno2)CCN(Cc2ccc(-c3ccccc3)o2)C1` (stereo not given) it was 24.9% (active).
For `COc1cccc2cc(C(C)N(CCCN3CCOCC3)C(=O)Nc3ccc(Cl)cc3)oc12` (stereo not given) the value was 7.7%; for `C/C(=N\NS(=O)(=O)c1ccc(Cl)cc1)c1ccc(NC(=O)c2ccco2)cc1`, -4.17%.
Turning to `CCCCN(Cc1ccccc1)C(=O)C1CCN(Cc2sccc2C)CC1`, the inhibition was 1.95%.
In the case of `COc1ccccc1C(=O)C(O)c1ccccc1OC` (stereo not given) it was 4.01%; in that of `NC(=O)COc1ccc(C23CC4CC(CC(C4)C2)C3)cc1`, -7.75%; in that of `COc1ccc(/C=C/C(=O)c2ccc(NS(=O)(=O)c3ccc(C)cc3)cc2)cc1O`, 46% (active).
In the case of `Fc1ccc(N2N=C(c3cccs3)CC2c2ccco2)c(F)c1` (stereo not given) it was -11.2%; in that of `O=C(NNS(=O)(=O)c1ccc(F)cc1)c1cnccn1`, -1.88%; in that of `COC(=O)c1nc(NC(=O)c2ccc(C(C)(C)C)cc2)n[nH]1`, 81.5% (active).
In the case of `COc1ccccc1C(=O)NCC(=O)OCC(=O)NNC(=O)c1ccc(Br)cc1` it was -4.52%.
Take `CN1CCC[C@@H]1CCO[C@](C)(c1ccccc1)c1ccc(Cl)cc1`: the inhibition is 24.5% (active).
`CCN(CC(=O)Nc1c(F)cccc1F)C(=O)c1ccc(-c2ccc(C(C)=O)cc2)o1`: the inhibition is -6.21%.
In the case of `O=C(N/N=C/C=C/c1ccco1)c1cccs1` it was 36.5% (active); in that of `COC(=O)[C@@H](NC(=O)Nc1cc(Cl)ccc1C)C(C)C`, 15.4%; in that of `COc1ccc(-c2cc3n(n2)CCc2nc4ccccc4n2-3)cc1`, 5.6%.
Consider `COc1ccc(-n2cc(CNC3CCOCC3)c(-c3cccc(F)c3)n2)cc1`, for which the inhibition is 24.7% (active).
For `CC1CC(C)CN(S(=O)(=O)c2cccc3nonc23)C1` (stereo not given) the value was -3.19%.
